# Measurements taken from ChEMBL document CHEMBL4513216, “Probing the Open Global Health Chemical Diversity Library for Multistage-Active Starting Points for Next-Generation Antimalarials” (ACS Infect Dis, 2020).
# Hit rate of the full screen: of about 69,000 compounds, about 8,600 (12%) showed an effect of 50% or more. The list comes from a sample in which strong results are over-represented; it also holds similar structures and randomly drawn compounds.
# Tested on: Plasmodium berghei
# Assay: Screen against P. berghei liver stage (PbLuc), transformed with Luciferase, at 10uM
# Type: functional, HepG2
# Details: tested at 10 uM
row,Structure (SMILES),INHIBITION
1,CSCC(=O)N1C[C@H](c2ccc(C)o2)[C@@H](N)C1,-1.45%
2,CN(Cc1cccc(-n2cccn2)c1)c1cc(N2CCCC2)nc(N)n1,93.9%
3,O=C(c1cnccn1)N1CCCC2(CCCN2Cc2cccnc2)C1 (stereo not drawn),-8.85%
4,CC(NC(=O)COc1cccc[n+]1[O-])C1CC1 (stereo not drawn),76.7%
5,CO[C@H]1CN(Cc2ccccc2F)C[C@@]12CCCO2,5.56%
6,Cc1cc(C)n(CCN2CCOC(CNc3cccnn3)C2)n1 (stereo not drawn),-39.7%
7,N#Cc1cccnc1N1CCC(C2CCCCCN2C(N)=O)CC1 (stereo not drawn),-5.567%
8,CC(C)CNC(=O)[C@H]1CCS(=O)(=O)[C@@H]2CN(Cc3ccc(F)cc3)C[C@H]12,-0.371%
9,O=C(c1c[nH]cn1)N1CCOCC2(C1)CN(c1ccccc1)C(=O)CO2 (stereo not drawn),8.52%
10,COc1cc(Oc2ncccc2C(F)(F)F)ccc1CN1CCCC1,88.4%
11,c1cncc(CN2CCc3c(CNc4nccs4)n[nH]c3C2)c1,33%
12,CC(=O)c1cnc(N(C)Cc2cc(C)cc(C)n2)nc1C,28.5%
13,Cc1ccc(CNCc2ccc(-n3nc(C)cc3C)nc2)cc1,72.2%
14,CS(=O)(=O)NCC1(O)CCCN(C(=O)CCn2cc(Cl)cn2)CC1 (stereo not drawn),-28.7%
15,CS(=O)(=O)N1Cc2ccccc2CC2(CCN(Cc3ccncc3)C2)C1 (stereo not drawn),38.3%
16,O=C(N1CCOCC1)[C@@]12CCO[C@@H]1CCN(C1CCCCC1)C2,0.542%
17,CN(c1ccncn1)C1CC2(CCN(C(=O)c3cncs3)C2)C1 (stereo not drawn),32.3%
18,Cc1cc(NC(=O)c2ccc(Br)cc2F)n(C)n1,-77%
19,Cc1cc(NC(=O)N(CCC#N)CCCN(C)C)ccc1F,52.6%
20,Cc1cnc(N2C[C@H]3CCN(CC4CC4)C[C@H]3C2)nc1,-21.7%
21,COCc1ncc(CN2CCC3(CCNCC3)CC2)cn1,18.5%
22,CN1CCN(Cc2cn3c(n2)CN(Cc2cccc(F)c2)CC3)CC1,27.6%

row,Structure (SMILES),INHIBITION
1,Cn1nc(Cn2cccn2)c2c1CN(Cc1ccsc1)C2,-41.8%
2,CC(C)N(C)C(=O)C1CCC2(CCNCC2)O1 (stereo not drawn),27.7%
3,Cc1ccc(-c2nc(CN3CCC(N4CCNC4=O)CC3)co2)cc1,26.5%
4,CC(C)c1cc(NC2CCN(C(=O)N3CCCC3)CC2)ncn1,74.7%
5,Cc1cccc(CN2CC[C@@H]3[C@@H]2CCN3C(=O)c2cnoc2C)n1,-17%
6,Cc1cc2c(=O)n3c(nc2s1)CCN(Cc1cnn(C)c1C)CC3,24.5%
7,c1cnc(Nc2cncc(C3CCCN3)n2)cn1 (stereo not drawn),31.6%
8,COCCn1ccnc1C1CCN(C(=O)CSc2nnc(C)o2)CC1,7.24%
9,CC1=N[C@@]2(CC[C@@H]3CN(CC4CC4)C[C@@H]32)C(=O)N1CC1CC1,12.4%
10,CC1CCN(CCCNC(=O)NC(C)c2nncn2C)CC1 (stereo not drawn),52.3%
11,Cc1cc(-c2cnc(C3CC3)nc2CN(C)C(=O)c2ccccn2)on1,-25%
12,Cc1cnn(CC(=O)N2CCCN(Cc3cnn(C(C)C)c3)CC2)c1,33.7%
13,COc1cccc(CN2CCC3(CC2)CCN(c2ncccn2)C3)c1,11.3%
14,Cc1ccccc1OCCC(=O)N1CCC(c2nncn2C)CC1,-4.94%
15,O=C(NC1CCN(c2ccccc2OC(F)F)C1)c1cccnc1 (stereo not drawn),27.5%
16,Cn1cccc1C(CNC(=O)c1ccc(F)cc1F)N1CCCCCC1 (stereo not drawn),34.7%
17,COc1ccc2c(c1)OCC(Cc1ccc(N(C)C)nc1)C2 (stereo not drawn),14.9%
18,O=C(c1ccccc1)N1CCOC2CNCC[C@H]21 (stereo partly drawn),28.5%
19,Cc1ncsc1CNc1cc(N2CCCC2CO)ncn1 (stereo not drawn),27.4%
20,Cc1ccc(S(=O)(=O)N2C[C@H]3C[C@H](NC(=O)c4ccccn4)[C@H]3C2)cc1,92.9%
21,CCOCC1CN(C(=O)c2cc(C)oc2C)Cc2c1cnn2C (stereo not drawn),36.2%
22,NC(=O)c1cc(C2CCCN(C(=O)CCc3cccs3)C2)n[nH]1 (stereo not drawn),17.5%

row,Structure (SMILES),INHIBITION
1,CCCc1nnc(N2CCN(c3ccccc3Cl)CC2)o1,-15.3%
2,COCCC(=O)N1CC2(CCN(Cc3ccoc3)C2)C1,54.6%
3,CC(=O)N1CC[C@H]2OCC[C@@H](C(=O)Nc3cccnc3C)[C@@H]2C1,-1.28%
4,Cc1cnn(CC(=O)NCC2(O)CCCc3ccccc32)c1 (stereo not drawn),80.5%
5,O=C(c1n[nH]cc1Cl)N1CCCC(n2nnc3cc(F)ccc32)C1 (stereo not drawn),38.8%
6,Cc1cc(CN(CCO)Cc2cc(Br)ccc2F)no1,37.8%
7,CCN1C(=O)C(C#N)=C(C)/C(=C/C2=Cc3ccccc3OC2)C1=O,51.7%
8,O=C(c1cccc(F)c1)N1CCCN(Cc2cscn2)CC1,-75.2%
9,CCN1CC(C(=O)NCc2nn(CC)c3ccccc23)CCC1=O (stereo not drawn),65%
10,Cn1ccnc1C(=O)N1CCC2(CCN2Cc2ccc(F)cc2)C1 (stereo not drawn),25.8%
11,N[C@@H]1c2ccccc2C2(CCN(c3ccc(C(F)(F)F)cn3)CC2)[C@H]1O,78.3%
12,NC(=O)C1(Cc2ccc(-c3ccccc3)cc2)CCCNC1 (stereo not drawn),-0.232%
13,CC(C)CC(=O)N1CC[C@@H]2[C@H](CC1)N(Cc1cccnc1)CCS2(=O)=O,20.4%
14,Clc1cc(CN2CCCC2Cn2cncn2)c2ncccc2c1 (stereo not drawn),22.9%
15,COc1ccc(CNC(=O)c2nn(C)c3c2CS(=O)(=O)CC3)cc1,40%
16,CC(C(=O)NC(N)=O)N(C)CCCc1cc(-c2ccccc2)no1 (stereo not drawn),-28.36%
17,O=C(CN1CCCCC1Cn1cncn1)NC1CCN(C2CC2)CC1 (stereo not drawn),70.1%
18,CS(=O)(=O)N1C[C@H]2CN(CC3CC3)C(=O)[C@H]2C1,85.2%
19,O=C(O)c1ccccc1CN1CCC(c2ccnc3ccnn23)CC1,-9.32%
20,COCCN1CCCC1c1cccc2c1OCCO2 (stereo not drawn),59.4%
21,CCS(=O)(=O)CC(=O)NC(c1ccccc1)C1CCCCC1 (stereo not drawn),-5.53%
22,Cc1cc(C2CCN(C(=O)c3cnn(C)c3)CC2)ccn1,-4.51%

row,Structure (SMILES),INHIBITION
1,c1ccc(-c2nc(CNC3CCCN(c4cccnn4)C3)no2)cc1 (stereo not drawn),48.4%
2,O=C1[C@@H]2CN(c3ncccc3Cl)C[C@]2(C(=O)O)CN1CC1CC1,39.1%
3,CN1C[C@@H](O)[C@]2(CCN(C(=O)OCc3ccccc3)C2)S1(=O)=O,1.8%
4,O=C(NCC1CCN(CCc2ccccc2)C1)NCC1(O)CCC1 (stereo not drawn),53.8%
5,CCn1ccnc1CN(C)C1CCCN(Cc2ccccc2F)C1 (stereo not drawn),-11.3%
6,CCC(O)CN1CCN(C(=O)CCSC)CC1 (stereo not drawn),68.2%
7,Cc1cccc(CN2CC[C@H]3CO[C@H](CNC(=O)N(C)C)[C@H]3C2)c1,-4.88%
8,Cn1cccc1C(=O)N1CC2(CCN(C(=O)c3cccnc3)C2)C1,32.1%
9,Cn1cncc1CN1CCC2(CC1)COCCN(S(C)(=O)=O)C2,4.68%
10,Cc1ccc(-c2ccnc(N3CCC4(CC3)CNC(=O)O4)n2)c(C)n1,30.9%
11,Clc1cccc(C(CNc2ncccn2)N2CCOCC2)c1 (stereo not drawn),-14.5%
12,Cc1ccc(CNC2CCN(CCc3ccncc3)CC2)cc1C,15.1%
13,Cc1noc(C2CCC3(CCN(C(=O)c4cnccn4)CC3)O2)n1 (stereo not drawn),-4.32%
14,CNCc1cc(F)ccc1Oc1ccc(F)cc1F,-13.7%
15,CCn1nc(C)c(NC(=O)c2cc(NC(=O)C3CC3)n(C)n2)c1C,29.7%
16,CN(C)S(=O)(=O)N1C[C@H]2CCC[C@@]2(COc2cccnc2)C1,-16.9%
17,Cc1nn(C)c(C)c1CN(C)c1nc(C2CCCC2)nc2c1cnn2C,42.6%
18,Cc1cccc(-c2ccc3nc(C4CCN(CC5CC5)CC4)nn3c2)c1,46.8%
19,Cc1cc(NC(=O)C(C)Nc2cccc(COCc3ccco3)c2)on1 (stereo not drawn),39.5%
20,CCCNCc1cc2c(C)cc(C)cc2n2c(=O)n(C)nc12,33%
21,CN1CCN(c2ccc(C(=O)N3CCCC(c4ncc[nH]4)C3)cc2)CC1 (stereo not drawn),3.3%
22,Cc1ccc(CN2CC[C@H]3C[C@H](c4nc(C5CC5)cs4)O[C@@H]3C2)o1,21.3%

row,Structure (SMILES),INHIBITION
1,CCc1cc(-c2nccn2-c2ccccc2CN2CCOCC2)on1,-4.51%
2,O=C(NCCNc1cc(N2CCCC2)ncn1)c1cnccn1,19.2%
3,CCN(CC)c1ccc2ccc(C(=O)N(CCOC)CCOC)cn12,46.7%
4,Fc1cnc(N2CCc3nnc(COc4ccccn4)n3CC2)nc1,-58.7%
5,O=c1[nH]ncn1-c1cccc(C(F)(F)F)c1,42.1%
6,CCCNc1ccc(C(=O)NCCc2cccc(Cl)c2)cn1,68.8%
7,CCn1nc(C)c2ncnc(NCCN3CCOCC3)c21,21.7%
8,Cc1cccc(C(C)(C)CNc2cn[nH]c(=O)c2Cl)c1,-5.92%
9,Cc1ccnc(C(NC(=O)c2oc(C)nc2C)C2CC2)n1 (stereo not drawn),38.5%
10,O=C(C1CC(F)(F)C1)N1C[C@@H]2CN(Cc3ccsc3)CCO[C@@H]2C1,41.6%
11,COCC(c1cccc(C(F)(F)F)c1)N(C)C(=O)c1ccco1 (stereo not drawn),48.45%
12,O=C1O[C@@H]2CN(c3cnccn3)C[C@@H]2N1CCCc1ccc(F)cc1,9.4%
13,Cn1ccc(NC(=O)CN2C[C@@H]3CC[C@H]2CN(S(C)(=O)=O)C3)n1,53.3%
14,Cc1cccc(CN2CCCC3(CCN(c4cccnc4)C3=O)C2)n1 (stereo not drawn),29%
15,CCc1cc(NCCCC2CCOC2)n2nccc2n1 (stereo not drawn),48.1%
16,Cc1cc(C)c2nc(CN3CCCC(c4cc[nH]n4)C3)cc(O)c2c1 (stereo not drawn),78.5%
17,O=C(NCc1cn2c(n1)SCC2)c1ccc(CN2CCCCC2)cc1,29.2%
18,Fc1cnc(N2CCOCC3(CCCN(c4cnccn4)C3)C2)nc1 (stereo not drawn),-13.7%
19,CN(C)C1CCC2(CCN(Cc3cccnc3)CC2)c2ccccc21 (stereo not drawn),50.4%
20,CC(C)N(C(=O)CN(C)C1CCc2ccccc21)C(C)C (stereo not drawn),-30.96%
